# Experimental data reported in PubChem BioAssay AID449749 (Broad Institute, 2010).
# About 1,700 (81%) of roughly 2,100 compounds were called active. So high a share suggests a set chosen from earlier hits. The list shows a part of the results. Entries with a potency or affinity are not part of this list. Records with an inconclusive call do not appear. How the calls were made is not given here.
# Target: Replicative DNA helicase DnaB (Mycobacterium tuberculosis (strain ATCC 25618 / H37Rv)) (UniProt P9WMR3)
# Assay: DnaB intein splicing inhibitors, dose response, biochemical, M. tuberculosis H37Rv, cell-free fluorescence (AID 449749)
# Settings: series mostly up to 38 µM
# Chain of Replicative DNA helicase DnaB (Mycobacterium tuberculosis (strain ATCC 25618 / H37Rv)) (P9WMR3 whole entry, looked up): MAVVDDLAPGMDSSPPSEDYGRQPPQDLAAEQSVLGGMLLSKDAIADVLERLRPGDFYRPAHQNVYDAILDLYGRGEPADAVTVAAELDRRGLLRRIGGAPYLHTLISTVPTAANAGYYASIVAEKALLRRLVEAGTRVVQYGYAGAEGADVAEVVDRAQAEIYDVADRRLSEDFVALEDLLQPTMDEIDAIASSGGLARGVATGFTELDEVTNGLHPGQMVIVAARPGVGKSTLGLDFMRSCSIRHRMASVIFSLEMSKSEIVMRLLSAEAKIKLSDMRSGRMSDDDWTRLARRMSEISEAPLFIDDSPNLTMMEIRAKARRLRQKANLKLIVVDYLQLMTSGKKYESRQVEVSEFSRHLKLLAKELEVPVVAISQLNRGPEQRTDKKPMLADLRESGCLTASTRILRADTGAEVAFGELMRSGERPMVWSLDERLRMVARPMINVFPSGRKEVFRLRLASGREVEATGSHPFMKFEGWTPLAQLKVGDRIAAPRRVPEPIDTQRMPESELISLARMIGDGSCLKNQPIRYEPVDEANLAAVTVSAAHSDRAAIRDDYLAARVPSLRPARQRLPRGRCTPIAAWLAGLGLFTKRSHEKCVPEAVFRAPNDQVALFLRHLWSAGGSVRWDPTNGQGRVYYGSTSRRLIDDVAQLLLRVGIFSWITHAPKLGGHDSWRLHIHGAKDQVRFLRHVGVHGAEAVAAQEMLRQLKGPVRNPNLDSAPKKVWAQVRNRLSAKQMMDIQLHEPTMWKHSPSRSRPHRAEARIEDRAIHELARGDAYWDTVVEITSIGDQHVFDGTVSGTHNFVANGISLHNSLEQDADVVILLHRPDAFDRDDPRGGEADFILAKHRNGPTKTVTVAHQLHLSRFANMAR
row,SMILES,outcome
1,OCCNC(=S)Nc1ccc2nsnc2c1,inactive
2,CCCCNC(=O)c1c(N)n(Cc2ccc3c(c2)OCO3)c2nc3ccccc3nc12,inactive
3,Cc1ccsc1C=Nc1ccc(O)cc1,inactive
4,C=CCn1c(N)c(C(=O)Nc2cccc(C)c2)c2nc3ccccc3nc21,inactive
5,CN1/C(=C/C(=O)c2nc(S(C)(=O)=O)ncc2Cl)C(C)(C)c2ccccc21,inactive
6,ONc1cccnc1-n1nc(C(F)(F)F)cc1C(F)(F)F,inactive
7,CCCCCn1c(N)c(C(=O)NCc2cccs2)c2nc3ccccc3nc21,inactive
8,O=[N+]([O-])c1cncc([N+](=O)[O-])c1Nc1cccc(O)c1,inactive
9,CCOc1ccc2c(c1)-c1c(ssc1=S)C(C)(C)N2,inactive
